From the supplement of paper PMC13380429

Tested on: Vero E6 infected with SARS-CoV-2
Experiment: inhibition of SARS-CoV-2 cytopathic effect; higher = more antiviral protection, active = above 15
Conditions: 48 h

Measured: inhibition of SARS-CoV-2 cytopathic effect

C[C@H](N[C@@H](CCc1ccccc1)C(=O)O)C(=O)N1CCC[C@H]1C(=O)O [enalaprilat]
inactive: 1 nM -0.58% | 8.33 nM 1.11% | 100 nM -0.39% | 833.33 nM 1.61% | 10000 nM 2.39%

Cc1ccc(Sc2cncc3sc(C(N)=O)cc23)cc1
inactive: 1 nM -1.26% | 8.33 nM -2.96% | 100 nM -2.49% | 833.33 nM -2.02% | 10000 nM 4.33%

O=C(NCCCN1CCOCC1)c1cnn2c(-c3ccccc3)cc(-c3ccccc3)nc12 [reversan]
inactive: 1 nM 12.1% | 8.33 nM 0.65% | 100 nM 1.42% | 833.33 nM 0.17% | 10000 nM -6.41%

CC(=O)CCCCn1c(=O)c2c(ncn2C)n(C)c1=O [pentoxifylline]
inactive: 1 nM 3.31% | 8.33 nM 2.23% | 100 nM 0.1% | 833.33 nM 1.21% | 10000 nM -0.68%

Nc1nccc(-c2ccc3noc(-c4ccc(Cl)cc4)c3c2)n1 [PIM-1-Inhibitor-2]
inactive: 1 nM 0.72% | 8.33 nM -0.19% | 100 nM 3.66% | 833.33 nM 0.83% | 10000 nM 0.56%

CCOCc1cc(OC)c(-c2ccc(C[C@H](NC(=O)c3c(F)cccc3F)C(=O)O)cc2)c(OC)c1 [firategrast]
inactive: 1 nM 2.19% | 8.33 nM -0.43% | 100 nM 0.01% | 833.33 nM -0.69% | 10000 nM -2.41%

CCN1C(C)(C)CC(Oc2ccc(C(=O)Nc3ccc(NC(=O)Nc4cc(C(C)(C)C)on4)cc3)nc2)CC1(C)C
inactive: 1 nM -2.79% | 8.33 nM -0.55% | 100 nM -1.48% | 833.33 nM -1.05% | 10000 nM -4.86%

CCC[C@H]1C(=O)N2C(N(C)C)=Nc3ccc(C)cc3N2C1=O [azapropazone]
inactive: 1 nM -0.8% | 8.33 nM -0.4% | 100 nM -0.47% | 833.33 nM -0.49% | 10000 nM -3.61%

NC(=O)CN1CC(O)CC1=O (stereo not given) [oxiracetam]
inactive: 1 nM 1.13% | 8.33 nM 0.12% | 100 nM 0.71% | 833.33 nM 4.22% | 10000 nM 0.29%

Cc1ccc(OCCSc2ncccn2)c(Br)c1
inactive: 1 nM -2.86% | 8.33 nM -1.79% | 100 nM -1.08% | 833.33 nM -4.19% | 10000 nM -1.49%

O=c1ccc2ccc(O)c(O)c2o1 [daphnetin]
inactive: 1 nM -1.96% | 8.33 nM 2.35% | 100 nM -2.13% | 833.33 nM 4.54% | 10000 nM 2.15%

CCCCCCCCCCCCCCOc1ccc(C(=O)O)o1
inactive: 1 nM -3.57% | 8.33 nM 0.74% | 100 nM 1.46% | 833.33 nM -0.07% | 10000 nM 2.73%

CC(C)[C@H](NS(=O)(=O)c1ccc(-c2ccc(Br)cc2)cc1)C(=O)O
inactive: 1 nM 0.82% | 8.33 nM 0.67% | 100 nM -0.06% | 833.33 nM 0.69% | 10000 nM 1.89%

O=C(O)C1=C[C@@H](O)[C@@H](O)[C@H](O)C1 [shikimic-acid]
inactive: 1 nM 2.18% | 8.33 nM 1.14% | 100 nM 0.89% | 833.33 nM 2.68% | 10000 nM 0.85%

CC[C@H](C)[C@@H]1NC(=O)[C@H](Cc2ccc(O)cc2)NC(=O)[C@@H](N)CSSC[C@@H](C(=O)N2CCC[C@H]2C(=O)N[C@@H](CC(C)C)C(=O)NCC(N)=O)NC(=O)[C@H](CC(N)=O)NC(=O)[C@H](CCC(N)=O)NC1=O [oxytocin]
inactive: 1 nM 5.14% | 8.33 nM 3.79% | 100 nM 3.52% | 833.33 nM 0.66% | 10000 nM -0.57%

N#CC(c1ccnc(OCc2ccc(CN3CCOCC3)cc2)n1)c1nc2ccccc2s1 (stereo not given)
inactive: 1 nM -1.68% | 8.33 nM 0.15% | 100 nM 1.92% | 833.33 nM 2.82% | 10000 nM 6.87%

O=C(O)P(=O)(O)O [foscarnet]
inactive: 1 nM 3.44% | 8.33 nM 3.89% | 100 nM 2.56% | 833.33 nM 0.33% | 10000 nM 0.71%
